Screens: PubChem, The Scripps Research Institute Molecular Screening Center
The list is not random: actives were taken first. Their share in the collection is about 4.1%.
DAX1 inh-1: DAX1 (NR0B1) inhibitors on StAR promoter, primary screen, cell-based, luminescence, SF-1 (NR5A1), full-length DAX-1. HEK293T StAR-luciferase reporter, SF-1/DAX-1 repression relief. inhibition, % at 6.8 µM. hit rate 1.1% among 370,000;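 active = inhibition above the mean over all tested compounds plus 3 SD, cut at about 3.6% in these data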;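 also: 0% = DAX-1 cells with DMSO and 100% = cells lacking DAX-1 with DMSO; higher inhibition means more luminescence from relief of DAX-1 repression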
hgDAF-12 ag: H. glycines DAF-12 receptor agonists, primary screen, cell-based, luminescence, HEK293, GAL4 fusion, UAS-luciferase; activation, % at 6.8 µM; Nuclear hormone receptor DAF-12 (Heterodera glycines), GAL4 fusion; HEK293 GAL4-hgDAF12 UAS-luciferase reporter, agonist luminescence; normalized to butyrate control; AID 687014, 2013; hit rate 1.8% among 370,000;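 active = activation above a cutoff set at the mean of all screened compounds plus 3 SD, cut at about 10% in these data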;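 also: 0% = DMSO wells and 100% = sodium butyrate wells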
hcDAF-12 act: H. contortus DAF-12 nuclear receptor activators, primary screen, cell-based, luminescence, HEK293, lit1-tk-luc reporter; HEK293 hcDAF-12 lit1-tk-luc reporter; 0% DMSO, 100% Δ7-dafachronic acid; activation, % at 6.8 µM; hit rate 1.4% among 370,000; AID 652067, 2013;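 active = activation above the mean of all tested compounds plus 3 SD, cut at about 5.5% in these data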;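 also: 100% = response to 3 µM Δ7-dafachronic acid high control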
DAX1 inh-2: DAX1 (NR0B1) inhibitors, primary screen, cell-based, HEK293, Gal4-DAX1, luciferase luminescence; inhibition, % at 6.75 µM; Nuclear receptor subfamily 0 group B member 1 (Homo sapiens), P51843; HEK293 Gal4-DAX1 luciferase reporter; hit rate 0.99% among 340,000; AID 504766, 2011;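 active = inhibition above the mean over all tested compounds plus 3 SD, cut at about 4.2% in these data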;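 also: 0% = DAX1-transfected cells with DMSO and 100% = empty-vector control cells with DMSO; inhibition shows as a rise in luminescence from relieved DAX1 repression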
Target sequence (P51843 207-470 limits assumed): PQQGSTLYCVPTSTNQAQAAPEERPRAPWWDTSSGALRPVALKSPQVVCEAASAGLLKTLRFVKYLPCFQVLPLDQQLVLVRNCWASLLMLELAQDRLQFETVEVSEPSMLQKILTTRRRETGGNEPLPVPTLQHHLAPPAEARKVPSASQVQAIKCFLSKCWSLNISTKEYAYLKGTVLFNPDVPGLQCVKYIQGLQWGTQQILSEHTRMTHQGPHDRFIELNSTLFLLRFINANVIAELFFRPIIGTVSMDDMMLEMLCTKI
ssDAF12 agonist: S. stercoralis DAF-12 nuclear receptor activators, primary screen, cell-based, luminescence, HEK293, GRIP1 co-expression, lit1-tk-luc; Nuclear hormone receptor DAF-12 (Strongyloides stercoralis); HEK293 ssDAF-12/GRIP1 lit1-tk-luc reporter; % of 3 µM dafachronic acid response; activation, % at 6.8 µM; hit rate 1% among 370,000;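 active = activation above the mean over all tested compounds plus 3 SD, cut at about 0.9% in these data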;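 also: 0% = DMSO-only wells and 100% = 3 µM delta7-dafachronic acid wells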
DAX1 inh confirm: DAX1 (NR0B1) inhibitors relieving SF-1 repression, confirmation, cell-based, luminescence, HEK293T, full-length DAX-1, SF-1 activated StAR promoter; shares compounds with DAX1 inh-1; HEK293T StAR-promoter luciferase reporter, SF-1/DAX-1 repression; inhibition, % at 6.8 µM; hit rate 87% among 2,400;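 active = inhibition above the average of every tested compound plus 3 SD, cut at about 3.8% in these data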;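 also: 0% = DAX-1 cells with DMSO and 100% = no DAX-1 control cells with DMSO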
SF1 AF2mut Luc: StAR reporter signal changes without DAX1, counter-screen for DAX1 inhibitor project, cell-based, luminescence, AF-2 mutant SF-1, transactivation; shares compounds with DAX1 inh-1; hit rate 78% among 2,400; inhibition, % at 6.8 µM; HEK293 StAR-luciferase, SF-1 AF2 mutant;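 active = inhibition above the mean of all tested compounds plus 3 SD, cut at about 3% in these data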;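 also: 0% = DAX-1 transfected cells with DMSO and 100% = cells without DAX-1 with DMSO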
* hit, by the source's call; · = no result given.

SMILES	DAX1 inh-1	hgDAF-12 ag	hcDAF-12 act	DAX1 inh-2	ssDAF12 agonist	DAX1 inh confirm	SF1 AF2mut Luc
COc1ccccc1C(=O)n1ccc2ccc(-c3ccc4ccn(Cc5ccc(C#N)cc5)c4c3)cc21	-2	-1	1	·	-1	·	·
Cc1ccn2c(Cc3ccccc3)c(-c3ccccc3)nc2c1	5.5*	11*	4	3	-1	2	2
CCC(=O)C1CCCN(C(=O)c2ccc3nc(-c4cccc(OC)c4)oc3c2)C1 (configuration not stated)	7.0*	10	5	0	0	8.3*	5.7*
CCOC(=O)Cn1cc(CN2C(C(=O)OC)CN(CCO)CCS2(=O)=O)nn1 (configuration not stated)	0	1	4	·	0	·	·
COc1ccc(S(=O)(=O)N2CCCCCC2)cc1C(=O)N(C)CC(=O)Nc1ccc(Cl)c(Cl)c1	-2	-2	0	0	-1	·	·
COc1ccc(S(=O)(=O)N(C)[C@H]2C[C@H]3c4cc(Oc5ccccc5C)ccc4CCN3C(=O)[C@H]2[C@H](C)O)cc1	-2	-2	-2	-1	-1	·	·
COc1ccc(N2C(=O)c3ccccc3NC23CCCCC3)cc1	4.5*	12*	3	1	0	13*	6.5*
COc1ccc(-c2oc3c(c2C#CC2(O)CCCCC2)C(OC)CCC3)cc1 (configuration not stated)	5.6*	3	-2	·	-1	-1	-1
COc1ccccc1Cc1c(-c2ccc(Cl)cc2)nc2ccc(Br)cn12	5.5*	4	1	·	0	6.3*	4.3*
O=C(CNC(=O)c1cccs1)Nc1ncccc1O	4.5*	0	2	0	-1	3	2
COc1ccccc1Cc1c(-c2ccc(C)cc2)nc2c(C)cc(Br)cn12	5.3*	5	3	·	1	0	0
CCOc1ccc(OCc2cccc(C(=O)N3CCOCC3)c2)cc1	5.8*	10	5	-6	1.4*	11*	7.7*
COC(=O)C1CN(Cc2ccc(OC)cc2)CCS(=O)(=O)N1Cc1cn(Cc2ccc(Cl)cc2)nn1 (configuration not stated)	0	1	-3	·	-1	·	·
O=C(Nc1ccc(Br)cc1)N1CCCCCC1	7.2*	7	1	1	0	4.8*	3.3*
C[C@H](O)C#Cc1cnc2c(c1)C(=O)N([C@H](C)CO)C[C@@H](C)[C@@H](CN(C)Cc1ccc(-c3ccccc3)cc1)O2	0	1	-2	0	-2	·	·
CCOC(=O)c1ccc(S(=O)(=O)N2CCC(N3CCCCCC3)CC2)cc1	1	2	0	2	-1	·	·
COc1ccc(NC(=O)/C=C/C(=O)O)cc1Cl	1	1	-1	1	-1	·	·
Cc1ccc(-n2ncc3c(N4CCCC(C)C4)ncnc32)c(C)c1 (configuration not stated)	4.8*	11*	2	2	0	7.2*	5.5*
COc1ccccc1/C=C/c1ccc2cccc(O)c2n1	1	5	6	3	0	·	·
O=C(CSc1ccccn1)c1ccc(F)cc1	1	1	0	1	-1	·	·
CC(C)CC1C(=O)N(Cc2cn(Cc3ccco3)nn2)CCS(=O)(=O)N1Cc1ccc(-c2ccc(Cl)cc2)cc1 (configuration not stated)	-1	-2	-2	0	-2	·	·
CS(=O)(=O)N1CCCCC1c1cc(C(=O)Nc2ccccc2)no1 (configuration not stated)	6.7*	11*	2	·	-1	7.9*	7.0*
